# Screening results: PubChem BioAssay, National Center for Advancing Translational Sciences (NCATS)
# Only some compounds are listed: those with a hit (about 20% of all), similar ones and a draw of the others.
# Pf growth 48h: P. falciparum growth inhibition at 48 hours (one generation) | actives 5.9% (n = 310,000) | P. falciparum luciferase growth in erythrocytes, 48 h | Potency, µM (doses to about 28.7 µM), for the others: at the highest dose activity change, negative = inhibition, usual class: inhibitors; further: potency means the concentration at half of the fitted maximal effect; on the % scale 0 is the no-effect control and ±100 the full control effect
#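 Parasite viability was followed by luminescence of a genomically integrated firefly luciferase. Cultures held 0.1% parasitemia at 2% hematocrit (final), incubated under 5% CO2 at 37 C.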
# Cycloheximide cs: affects cycloheximide protein synthesis inhibition readout, counter-screen; cell reporter, cycloheximide protein synthesis inhibition counterscreen; max response, %; actives 12% (n = 300,000); AID 2314; in the data active means max response mostly above about 13%, no sharp cut-off; inactive means mostly below about 14%; further: read at 38.3 µM for the half of the compounds with a filed dose; 0% is about no effect
# Shiga toxin inh: inhibitors of Shiga toxin in Vero cells | AID 2315 | Vero cells, Shiga toxin protein synthesis inhibition reporter | inhibition, % at 38.7 µM | actives 9.2% (n = 290,000); in the data active means inhibition mostly above about 28%, no sharp cut-off; inactive means mostly below about 43%; further: 0% is about no effect
# Pf growth 96h: P. falciparum growth inhibition at 96 hour, primary screen for plastid delayed-death inhibitors; Potency, µM (doses to about 28.7 µM), inactives show top-dose activity change, negative = inhibition, most hits filed as inhibitors; actives 6.9% (n = 320,000); AID 504834; P. falciparum luciferase reporter growth, 96 h; further: potency means the concentration at half of the fitted maximal effect; on the % scale 0 is the no-effect control and ±100 the full control effect
#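 Two-generation exposure (96 h) targets delayed-death phenotype. Reporter parasites carrying integrated firefly luciferase, in red cells at 2% hematocrit and 0.05% parasitemia final, kept at 37 C, 5% CO2; luminescence loss indicates inhibition.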
# HCMV inh: human cytomegalovirus inhibition. HFF cells, HCMV-luciferase reporter, 72 h; active compounds read low. activity change, negative = inhibition, % at 57.5 µM. actives 4.5% (n = 410,000). AID 1259415; in the data active means activity change below about -60%; inconclusive means no clear call, values can overlap the other calls; inactive means above about -39%; further: on the % scale 0 is the no-effect control and ±100 the full control effect
#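 Inhibition of viral replication was scored as loss of reporter luminescence in HFFs infected with HCMV-luciferase (MOI 1 PFU/cell) for 72 h; compounds tested at 2 doses, normalized to buffer and Salinomycin controls.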
# Numbers without * were called inactive; ? = inconclusive; nt = no result given; [ ] = dose if it differs, or a comment. Unless noted, the call rests on the fitted dose curve; in most records, active means well fitted inhibition curve with a large enough effect; inconclusive means small, poorly fitted or top-dose-only effect, or another doubt; inactive means no such curve, though single readings can be large or run the other way.
SMILES,Pf growth 48h,Cycloheximide cs,Shiga toxin inh,Pf growth 96h,HCMV inh
O=C(Oc1ccc(N(C(=O)c2ccncc2)S(=O)(=O)c2ccc(F)cc2)cc1)c1ccncc1,-16%,9,-13,2%,-33
COc1ccc(Oc2nnnn2-c2ccccc2)cc1,62%,32*,31*,76%,14
CC(C)(C)c1ccc(CC(=O)N2CCC2(C)C(=O)NS(=O)(=O)c2cccc(F)c2)cc1 (configuration not stated),nt,nt,nt,nt,23
CN1C2C=C3C(C#N)=C(N)C(C#N)(C#N)C(c4ccc(Br)cc4)C3C1CC2 (configuration not stated),9.3µM*,-4,-5,8.3µM*,-33
Cc1cc(NC(=O)C2C3C(=O)N(c4cccnc4)C(C(=O)NC(C)(C)C)C34C=CC2(C)O4)no1 (configuration not stated),-11%,-3,-5,13µM*,9
Cc1ccc(C)c(N2CCN(S(=O)(=O)c3ccc4c(c3)n(C)c(=O)c(=O)n4C)CC2)c1,nt,nt,nt,nt,-5
Cc1cc(NC(=O)NC(=O)c2ccccc2NC(=O)CN)ccc1Oc1ncc(Br)cn1,nt,nt,nt,nt,-84*
Cc1nc2ncccn2c1-c1csc(Nc2ccccc2)n1,3.3µM*,13,22,6%,42
O=C(NCc1ccccc1)C(c1ccco1)N(C(=O)c1ccccn1)c1ccc(F)cc1 (configuration not stated),-9%,1,12,95%,1
COc1ccc(/C=N/NC(=O)c2nc(-c3ccccc3)n(-c3ccccc3)n2)cc1,6%,-1,-7,?,-11
CSc1ccc(C(=O)C2CCCN(C(=O)c3cc(C)n(C)n3)C2)cc1 (configuration not stated),-14%,-2,-5,?,?
CC(=O)N(C(C)=O)S(=O)(=O)c1ccc(N=NN2CCCCC2)cc1,0%,-1,10,37%,-3
Cc1cc(OCC(=O)NCc2ccncc2)ccc1Cl,8%,0,-12,38%,-8
Cc1cc(C(=O)CN2C(=O)NC(CC(C)C)C2=O)c(C)n1-c1ccccc1F (configuration not stated),165%,47*,159*,137%,-10
CCn1ncc(Cl)c1C(=O)Nc1ccncc1,?,8,23,nt,30
C/C(=N\Nc1nc(C(=O)O)cs1)c1ccccc1,20%,23*,29,-11%,?
CCOP(=O)(OCC)C1(O)C(=O)Nc2ccccc21 (configuration not stated),-6%,1,-13,?,-12
CCC(=O)N1CCc2cc(S(=O)(=O)N3CCN(c4cc(C)ccc4C)CC3)ccc21,-12%,15,-5,10µM*,nt
Cc1oc2c(cc(NS(=O)(=O)c3cccs3)c3ccccc32)c1C(=O)OC(C)C,?,12,26,9.3µM*,126
O=C(CCn1cccn1)Nc1ccc2c(c1)OCO2,-3%,36*,40*,0%,102
CC(CCc1ccccc1)NC(=O)c1ccc2nc(N3CCOCC3)sc2c1 (configuration not stated),14%,5,-9,?,-34
CC(=O)Nc1ccc(NC(=O)CS(=O)(=O)c2cn(CC(=O)N3CCC(C)CC3)c3ccccc23)cc1,nt,nt,nt,nt,39
O=C(CSc1nccn1-c1ccc(F)cc1)Nc1ccc2c(c1)OCO2,36%,5,45,?,?
COc1ccc(-c2noc(N3CCC(C(=O)Nc4ccccc4Cl)CC3)n2)cc1,11%,-2,-4,0%,-9
CN1C2C=C3C(C#N)=C(N)C(C#N)(C#N)[C@@H](c4ccc(Cl)cc4)[C@@H]3C1CC2 (some centres not stated),?,-4,-1,?,-3
SMILES,Pf growth 48h,Cycloheximide cs,Shiga toxin inh,Pf growth 96h,HCMV inh
CCOC(=O)C1CCCCN1C(=O)c1oc2c(Cl)cc(C)cc2c1C (configuration not stated),53%,46*,118*,?,-15
COc1ccc(-c2noc(N3CCC(C(=O)NC(C)c4ccccc4)CC3)n2)cc1 (configuration not stated),?,-2,11,-8%,-63*
O=C(NCc1cccc(Cl)c1)c1ccc2nc(N3CCOCC3)sc2c1,-22%,14,10,19%,-80*
COc1ccc(-c2noc(N3CCC(C(=O)N(C)c4ccccc4)CC3)n2)cc1,?,8.2*,13,1%,-19
Cc1nc2ncccn2c1-c1csc(Nc2ccc(N(C)C)cc2)n1,?,-2,-4,?,-65*
CCN(CCCNC(=O)COc1cc(=O)n(CC)c2ccccc12)Cc1ccccc1,?,0,-1,nt,328
CC(C)(c1ccccc1)c1ccc(OCCn2cnc3ccccc3c2=O)cc1,nt,-3,8,-14%,45
Cc1ccc(C)c(N2CCN(S(=O)(=O)c3ccc4c(c3)CC(=O)N4C)CC2)c1,8.3µM*,-2,-6,0%,-27
C/C=C/c1ccc(OCCCCN2CC(C)CC(C)C2)c(OC)c1 (configuration not stated),?,0,32,29%,-24
COC(=O)CCN(Cc1cc(OC)ccc1OC)S(=O)(=O)c1ccccc1Br,nt,nt,nt,nt,10
Clc1ccc(N=NN2CCOCC2)cc1,47%,42*,71*,26%,7
CCc1nnc(NC(=O)CSc2nc3c([nH]c4ccccc43)c(=O)n2-c2cc(C)cc(C)c2)s1,nt,nt,nt,nt,20
CN1CCN(CCC(=O)Nc2ccc3c(c2)OCO3)CC1,13%,-1,2,?,9
O=C(CSc1nccn1-c1ccccc1)Nc1ccc2c(c1)OCO2,18%,70*,68*,49%,22
Cc1cc(C(=O)CN2C(=O)C(=O)N(CC(C)C)C2=O)c(C)n1-c1ccccc1F,-10%,17*,61,31%,88
O=C(NC1CCCC1)c1nc2ccccc2nc1-c1ccc(F)c(F)c1,nt,nt,nt,nt,64
O=C(CSc1nccn1Cc1ccc(Cl)cc1)Nc1ccc2c(c1)OCO2,nt,nt,nt,nt,-12
COc1ccc2c(c1OC)C[N+]1([O-])CCc3cc4c(cc3C1C2)OCO4 (configuration not stated),?,-3,-6,4.1µM*,-9
COc1ccc(CCN(C(=O)C(F)(F)F)C(C(=O)NC2CCCCC2)c2ccc(C)s2)cc1OC (configuration not stated),4.1µM*,10,-5,?,66
COc1ccc(-n2c(=O)c3c4c(sc3n3c(SC(C)C)nnc23)COC(C(C)C)C4)cc1 (configuration not stated),nt,nt,nt,nt,-33
O=C(Oc1ccc(N(C(=O)c2ccncc2)S(=O)(=O)c2ccc(Cl)cc2)cc1)c1ccncc1,10%,-2,19,2.6µM*,-5
CCN(CC)c1ccc(NC(=O)CCS(=O)(=O)c2cc3c(cc2Cl)NC(=O)CO3)c(C)c1,nt,nt,nt,nt,-1
COc1ccc(-n2nnnc2-c2ccccc2)cc1,nt,-2,6,?,-60*
Cc1nn(C)c2c1c(C(F)(F)F)cc(=O)n2CC(=O)NC(C)(C)C,nt,nt,nt,nt,-12
CC(C)(C)c1ccc(OCCn2ccccc2=O)cc1,-11%,37*,93*,171%,115
O=C(Nc1ccc2c(c1)CCC2)c1cnc(Cl)c(Cl)c1,183%,67*,103*,231%,172
COC(=O)C1CCN(C(=O)c2oc3c(Cl)cc(C)cc3c2C)CC1,101%,47*,76*,8%,17
